Screens as filed in PubChem BioAssay.
NS1 function inh: inhibitors of influenza NS1 protein function | Potency, µM (highest dose often 46.1 µM), for the others: at the top dose activity, positive = more growth | 0.4% of 270,000 active; also: potency is read from the fitted curve at half-maximal effect; actives are rising curves; nearly all actives have a fitted effect of over 50% in size
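Recovery from NS1-induced slow growth read by OD600 in budding yeast switched to galactose assay medium (pH 6.0, -URA) at 1:100 dilution. Compound 23 nl per well; the matching strain lacking NS1 serves as control.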
Pf growth 96h: P. falciparum growth inhibition at 96 hour, primary screen for plastid delayed-death inhibitors. 6.9% of 320,000 active. AID 504834. P. falciparum luciferase reporter growth, 96 h. Potency, µM (doses to about 28.7 µM), for the others: at the highest dose activity change, negative = inhibition, hits mostly inhibitors; active = well fitted inhibition curve with a large enough effect; inconclusive = small, poorly fitted or top-dose-only effect, or another doubt; inactive = no such curve, though single readings can be large or run the other way; also: potency is read from the fitted curve at half-maximal effect; % is scaled to controls: 0 for no effect and ±100 for the full control effect
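96 h incubation, 37 C, 5% CO2, of luciferase-reporter P. falciparum-infected RBCs (2% hematocrit, 0.05% parasitemia final) with test compounds; endpoint luminescence.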
Pf growth 48h: P. falciparum growth inhibition at 48 hours (one generation). P. falciparum luciferase growth in erythrocytes, 48 h. Potency, µM (titrated, usually from 28.7 µM), for the others: at the top dose activity change, negative = inhibition, hits mostly inhibitors. 5.9% of 310,000 active; active = well fitted inhibition curve with a large enough effect; inconclusive = small, poorly fitted or top-dose-only effect, or another doubt; inactive = no such curve, though single readings can be large or run the other way; also: potency is read from the fitted curve at half-maximal effect; % is scaled to controls: 0 for no effect and ±100 for the full control effect
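Here the parasites carry a stable luciferase gene and grow inside erythrocytes in Albumax-based RPMI medium with compound for one erythrocytic cycle. Activity is scored as loss of luminescent signal.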
SARS PLpro yeast-1: SARS-CoV PLP inhibition in yeast. S. cerevisiae expressing SARS-CoV PLpro, growth rescue. Potency, µM (series often up to 32.9 µM), without a hit: at the highest dose activity, positive = growth rescue, hits mostly activators. 0.19% of 330,000 active; also: potency is read from the fitted curve at half-maximal effect; 0% is about no effect; nearly all actives have a fitted effect of over 55% in size
SARS PLpro yeast-2: Rescues yeast growth by inhibiting SARS-CoV PLpro; yeast expressing SARS-CoV PLpro, growth phenotype rescue; AID 652038; 19% of 1,000 active; calls only; shares compounds with SARS PLpro yeast-1; call rule not given here
* marks the source's active call; other numbers are inactive results; i = inactive; u = inconclusive; x = not tested or not shown; + = active, no number; [ ] = dose if it differs, or a comment. Compounds with a hit are over-represented: about 10% of the library has one in this group of screens. Unless noted, calls follow the shape of the full dose curve.

SMILES	NS1 function inh	Pf growth 96h	Pf growth 48h	SARS PLpro yeast-1	SARS PLpro yeast-2
O=[N+]([O-])c1ccc(Oc2cccc3cccnc23)c([N+](=O)[O-])c1	-18%	13µM*	10µM*	x	i
O=C(N/N=C/c1cc([N+](=O)[O-])cc([N+](=O)[O-])c1O)/C(=C\c1cccs1)NC(=O)c1ccccc1	7%	29%	7%	u	+
CCCN1C/C(=C/c2ccc3c(c2)OCO3)C(=O)/C(=C/c2ccc3c(c2)OCO3)C1	11%	1.9µM*	0%	14µM*	i
C/C(=N\NC(N)=S)c1ccc(Cl)s1	-43%	u	-15%	10µM*	u
CN(C)CCNC(=S)Nc1cccc(Cl)c1	26%	-10%	25%	u	i
CCCCNC(=O)CCCCCNS(=O)(=O)c1ccc(OC)cc1	1%	40%	5%	u	i
CC(O)CC(=O)NOCc1ccccc1 (configuration not stated)	x	x	x	u	i
Oc1c(CN2CCOCC2)cc(COCc2ccccc2)c2cccnc12	-83%	31%	2.6µM*	x	+
COc1ccc(C(=O)Nc2ccc(NC(=O)c3cccs3)cc2)cc1[N+](=O)[O-]	-2%	-11%	11%	-3%	x
CN1CCN(Cc2cc(Cl)c3cccnc3c2OC(=O)c2cccs2)CC1	-3%	u	u	11µM*	i
CCCC(=O)NC(c1cccs1)c1cc([N+](=O)[O-])c2cccnc2c1O (configuration not stated)	8%	147%	u	x	i
Cc1cc(Cn2nc(C(=O)NCc3cccc(Br)c3)cc2-c2ccccc2)on1	x	u	u	2%	x
Cc1ccc(S(=O)(=O)Nc2nc(-c3ccccc3)cs2)cc1	-14%	0%	-1%	-3%	x
COc1cc(/C=N/NC(N)=S)ccc1OCc1ccc(C)cc1	19%	u	u	u	+
Cc1cc(SCC(=O)N/N=C/c2ccc(O)cc2O)c(C)cc1Br	-85%	x	u	10µM*	i
COc1ccc(CN(C)C(=O)c2ccc(NC(=O)CC3SC(N4CCCC4)=NC3=O)cc2)c(OC)c1 (configuration not stated)	x	u	u	-1%	x
O=C(CSc1nc(-c2ccco2)cc(C(F)(F)F)n1)Nc1ccc2c(c1)OCO2	1%	7%	-1%	u	+
Cc1ccc(C(=O)N2CCC(C(=O)c3c(C)cc(C)cc3C)CC2)cc1	-44%	u	u	-2%	x
O=C(Cc1ccccc1)Nc1ccc(N2CCOCC2)cc1N1CCOCC1	-4%	2%	-13%	-3%	x
CNC(=S)N/N=C(\C)c1cccc([N+](=O)[O-])c1	7%	17%	4%	13µM*	i
COc1ccc(OC)c(C2/C(=C(/O)c3ccc(C)cc3)C(=O)C(=O)N2Cc2ccco2)c1 (configuration not stated)	-3%	-18%	7%	10µM*	i
Cc1cc(NC(=O)CSc2nc3ccccc3c(=O)n2-c2ccccc2)no1	-3%	x	29%	7%	x
Cc1ccc(NC(=O)C(C)Sc2nnc(C)n2C)cc1 (configuration not stated)	-15%	174%	19%	-11%	x
C/C(=N\NC(=O)c1ccc(CSc2nncn2C)cc1)c1ccc2ccccc2c1	-4%	-30%	-10%	u	i
O=C(N/N=C\c1cccc([N+](=O)[O-])c1O)C1COc2ccccc2O1 (configuration not stated)	-38%	-11%	-6%	13µM*	i
SMILES	NS1 function inh	Pf growth 96h	Pf growth 48h	SARS PLpro yeast-1	SARS PLpro yeast-2
C[C@@H]1CC(=O)[C@H]2CC(CO)=CCC[C@@H]2[C@@]1(C)CC/C(=C/CO)CO	x	u	u	3%	x
CC(C)C(=O)NC(c1ccccc1)c1cc([N+](=O)[O-])c2cccnc2c1O (configuration not stated)	4%	0.37µM*	-8%	u	i
COc1cc2nc(N(C)CCCNC(=O)[C@@H]3CCCO3)nc(N)c2cc1OC	x	1%[12.8 µM]	-7%[12.8 µM]	x	x
O=C(c1ccc(-n2c(SCc3cccc(F)c3)nc3ccccc3c2=O)cc1)N1CCOCC1	12%	31%	u	3.2µM*	+
O=C(Cn1nc(Cl)nc1Cl)c1ccccc1	4%	-3%	-4%	-2%	x
CCCc1nc(SCC(=O)NCc2ccc3c(c2)OCO3)c2c(=O)n(C)c(=O)n(C)c2n1	-3%	x	x	x	x
CCc1ccc(OCc2nnc(SCCN3CCOCC3)n2CC)cc1	-14%	x	-29%	u	i
COc1ccc(N2C(=NC(=O)C3CCCCC3)SC3CS(=O)(=O)CC32)cc1OC (configuration not stated)	-8%	16%	5%	1%	x
COc1ccc2oc(C(=O)OCc3nnc(-c4ccccc4)o3)c(C)c2c1	x	26%	12%	5%	x
CCOC(=O)c1[nH]c(CSc2nnc(-c3ccc(OC)cc3)o2)c(C(=O)OCC)c1C	5%	0%	x	3.2µM*	i
O=C(O)Cn1c(C(F)(F)F)nc2ccccc21	8%	-7%	16%	x	x
Brc1ccc2ncnc(NCc3ccccc3)c2c1	-143%	130%	u	-19%	x
COc1ccc(C(=O)NCCc2ccc(C)cc2)cc1OC1CCN(C(C)=O)CC1	2%	17%	-7%	1%	x
COc1ccc(Cl)cc1NC(=O)CSc1nnc(CNC(=O)c2ccco2)o1	x	u	10%	-2%	x
C[C@@]12CC(=O)[C@@H]3[C@@H](CCC4=CC(=O)CC[C@]43C)[C@@H]1CC=C2CC(=O)O	-7%	x	x	x	x
O=C(CN1C(=O)C(=O)N(CCC2=CCCCC2)C1=O)Nc1ccc(F)cc1F	x	x	x	-1%	x
CC(C)CC(=O)NC(=S)N1CCN(c2ccc([N+](=O)[O-])cc2Cl)CC1	4%	u	-28%	u	i
O=C(CNS(=O)(=O)c1ccc2ccccc2c1)OCc1csc(-c2ccccc2)n1	-17%	u	-6%	3.2µM*	i
CCOC(=O)C1=C(c2ccccc2)NC(=O)N(C(C)=O)C1c1cccc([N+](=O)[O-])c1 (configuration not stated)	-10%	u	u	-1%	x
CSCCC(NC(=O)c1ccccc1)C(=O)N1CCN(C(C)=O)CC1 (configuration not stated)	x	u	u	0%	x
CC(C)[C@H](NC(=O)[C@@H]1Cc2c([nH]c3ccccc23)C2c3ccccc3C(=O)N21)C(=O)NCC1CCCO1 (some centres not stated)	7%	u	u	1%	x
COc1cc(CNCC(C)C)c(Br)cc1OCC(=O)NCc1ccccc1	-3%	u	-19%	u	i
COc1ccc(C(NC(=O)c2cccnc2)c2cc(Cl)c3cccnc3c2O)cc1OC (configuration not stated)	u	0%	u	2.2µM*	i
COc1ccc(NC(=O)CN(C)C(=O)c2ccc3c(c2)S(=O)(=O)N=C2CCCCCN23)cc1	-7%	-13%	17%	-3%	x
COC(=O)c1ccc2c(c1)C(C)(C)C(/C=C/c1ccccc1O)=[N+]2C	8%	u	u	-24%	x
COC(=O)c1ccc(N2CCN(CCNC(=O)Nc3ccc(OC)cc3)CC2)cc1	13%	-13%	u	u	i
